# Screens from PubChem.
# The list is not random: actives were taken first. Their share in the collection is about 7.3%.
# SNCA viab count: GF-AFC viability counterscreen for inhibitors of alpha-synuclein gene (SNCA) expression; HEK-293-SNCA-luc viability, GF-AFC fluorescence, 24 h; actives 0.12% (n = 150,000); Potency, µM (highest dose often 57.1 µM), for the others: top-dose activity change, negative = cytotoxicity, actives largely listed as cytotoxic;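 further: potency means the concentration at half of the fitted maximal effect; 0% = DMSO-treated cells and -100% = medium-only wells without cells; nearly all actives have a fitted effect of over 30% in size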
#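 HEK-293-SNCA-luc cells (1500/well) plated 24 h, then exposed 24 h to a dilution series; GF-AFC added 30 min at 37C, fluorescence 405/540 nm; normalised to medium-only and DMSO wells, Hill fit.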
# Luciferase inh: Firefly luciferase inhibition profiling of diverse chemical library using quantitative high-throughput screening | purified P. pyralis luciferase, luminescence, biochemical | actives 2.5% (n = 76,000) | Luciferin 4-monooxygenase (Photinus pyralis), P08659 | Potency, µM (titrated, usually from 115 µM), most hits filed as inhibitors; further: potency means the concentration at half of the fitted maximal effect; nearly all actives have a fitted effect of over 65% in size
#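 FLuc 10nM, D-luciferin 10uM, ATP 10uM, Mg acetate 10mM, Tris acetate pH 7.5, Tween/BSA; cpd qHTS; enzyme added last; CCD luminescence.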
# SNCA expr inh: Primary qHTS assay for inhibitors of alpha-synuclein gene (SNCA) expression | HEK-293 SNCA-luciferase knock-in, luminescence, 24 h | Potency, µM (top dose mostly 57.2 µM), inactives show top-dose activity change, negative = inhibition, most hits filed as inhibitors | actives 0.17% (n = 140,000) | AID 1671194, 2021;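 further: potency means the concentration at half of the fitted maximal effect; plate controls were DMSO cells for no effect and cell-free wells for full effect; nearly all actives have a fitted effect of over 45% in size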
# IP6K1 inh: Primary qHTS assay for small molecule inhibitors of Inositol hexaphosphate kinase 1 (IP6K1); Inositol hexakisphosphate kinase 1 (Homo sapiens), Q92551; IP6K1 kinase, ADP-Glo luminescence, 2 h; active compounds read low; activity change, % (series mostly up to about 58 µM); actives 0.81% (n = 140,000); AID 1645851, 2021; in the data active means activity change below about -25%
# Target sequence (Q92551 whole entry, looked up): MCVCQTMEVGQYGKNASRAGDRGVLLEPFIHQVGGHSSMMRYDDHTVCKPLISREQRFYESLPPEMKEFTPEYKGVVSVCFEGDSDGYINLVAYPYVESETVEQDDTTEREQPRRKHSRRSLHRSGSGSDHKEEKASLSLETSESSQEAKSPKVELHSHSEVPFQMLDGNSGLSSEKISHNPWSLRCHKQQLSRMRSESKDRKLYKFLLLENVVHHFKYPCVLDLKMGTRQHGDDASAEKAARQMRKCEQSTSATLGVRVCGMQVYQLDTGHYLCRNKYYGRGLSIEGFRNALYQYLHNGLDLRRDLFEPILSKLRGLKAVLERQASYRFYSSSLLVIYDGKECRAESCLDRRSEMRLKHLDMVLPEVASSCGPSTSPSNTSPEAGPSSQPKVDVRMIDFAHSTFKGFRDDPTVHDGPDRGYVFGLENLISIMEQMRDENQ
#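 ADP-Glo luminescence measures ADP made by human IP6K1 during a 2 h RT reaction with ATP/IP6 (mix at 1.3 mM/130 uM); top library doses 57.5 and 19.1 uM final.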
# HEK cytotox: Cytotoxic Profiling in HEK 293 Cell Line of Diverse Libraries Using Quantitative High-Throughput Screening. HEK 293 viability, ATP luminescence (CellTiter-Glo), 48-72 h. Potency, µM (doses to about 115 µM), for inactives: top-dose activity change, negative = cytotoxicity, actives largely listed as inhibitors. actives 6.6% (n = 94,000). AID 1345083, 2018; further: potency means the concentration at half of the fitted maximal effect; nearly all actives have a fitted effect of over 60% in size
#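 HEK 293 seeded at 250 cells/well receive compound via pintool. After 48 or 72 hr at 37 degree Celsius, 5% CO2 and 95% humidity, CellTiter-Glo is dispensed and luminescence read following 10 min at room temperature.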
# NIH3T3 tox: Cytotoxic Profiling in NIH 3T3 Cell Line of Diverse Libraries Using Quantitative High-Throughput Screening | NIH 3T3 viability, CellTiter-Glo ATP luminescence, 48-72 h | Potency, µM (top dose mostly 96.7 µM), without a hit: at the highest dose activity change, negative = cytotoxicity, most hits filed as inhibitors | actives 4.3% (n = 94,000) | AID 1345082, 2018; further: potency means the concentration at half of the fitted maximal effect; nearly all actives have a fitted effect of over 55% in size
#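 ATP-dependent luminescence (CellTiter-Glo) served as the viability signal for NIH 3T3 cells treated with compound for 48 or 72 hr at 37 °C.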
# Numbers without * were called inactive; i = inactive; ? = inconclusive; / = no result shown; ! = repeats disagree; [ ] = another dose, or the depositor's remark. Unless noted, the call rests on the fitted dose curve; in most records, active means well fitted curve in the direction sought with a large enough effect; inconclusive means small, poorly fitted or top-dose-only effect, or another doubt; inactive means no such curve, though single readings can be large; an effect the other way counts as inactive or inconclusive. Unless noted, on the % scale 0 is the no-effect control and ±100 the full control effect.
SMILES,SNCA viab count,Luciferase inh,SNCA expr inh,IP6K1 inh,HEK cytotox,NIH3T3 tox
COc1ccc(OCc2nc(C(=O)N3CCC4(CCCN(C)C4=O)C3)co2)cc1 (centres undefined),-5.4%,?,-8.4%,1.2,-22.6%,?
O=C(CCc1nc2ccccc2[nH]1)N1C[C@@H](CO)[C@H](c2ccccn2)C1,-5.4%,i,-5.0%,6.3,-6.5%,-8.9%
COc1ccc([C@@H]2N[C@H](C(=O)O)Cc3c2[nH]c2ccccc32)cc1CN1CCN(c2ccccc2F)CC1,-12.2%,/,/,-1.4,/,/
Cc1noc(C)c1Cn1ccn2nc3c(c2c1=O)CCCC3,8.5%,i,10.5%,0.6,-4.2%,-2.0%
COc1ccc(C(=O)N2CCC3(CC2)C(=NC2CCCCC2)NC(=O)N3c2cc(F)cc(F)c2)cc1,-11.3%,/,-25.7%,-12.5,i,31.6µM*
COC(=O)CNC(=O)c1nn(C)c2nc(-c3ccccc3OC)ccc12,7.9%,/,-3.6%,12.2,0.8%,-28.9%
COc1ccc(Nc2ccnc(N3CCCC(C(=O)NCc4cccs4)C3)n2)cc1 (centres undefined),-23.7%,/,-1.9%,-6.0,35.5µM*,35.5µM*
CCn1c2c(c(=O)n1Cc1ccccc1)CCN(C(=O)c1cccc(C#N)c1)C2,-1.8%[87.6 µM],i,-25.3%[87.6 µM],-6.4,0.4%[172 µM],?
N#Cc1ccc(NC(=S)N[C@H]2CO[C@H]3[C@@H]2OC[C@H]3OC(=O)Nc2ccccc2)cc1,-4.6%[87.6 µM],i,-22.9%[87.6 µM],0.8,35.5µM*,?
O=C(NC[C@H]1O[C@@H](CO)[C@@H](O)[C@H]1N1CCN(c2cccc(C(F)(F)F)c2)CC1)Nc1ccc(F)cc1F,2.6%,i,?,-11.5,?,?
O=C(NCCC1=CCCCC1)c1cc2n(n1)CC(c1ccc(Cl)cc1)OC2 (centres undefined),4.5%,i,-9.7%,25.6,44.7µM*,?
COc1ccc(-c2cc(N3CCCC(NC(=O)c4cccc(F)c4)C3)n[nH]2)cc1 (centres undefined),-28.9%,?,9.2%,0.0,?,?
CCCNC(=O)[C@H]1O[C@H]1C(=O)N[C@H](C(=O)N1CCC[C@@H]1C(=O)OC)C(C)CC (some centres undefined),21.5µM*,/,?,/,/,/
CNC(=O)c1cccc(-c2cnc3[nH]cc(CC(=O)N4CCC(OC)CC4)c3c2)c1,-17.1%[87.6 µM],?,13.8%[87.6 µM],-5.6,-23.7%[172 µM],89.1µM*
COc1ccccc1-c1cccc(C(=O)N2CCN([S+](=O)([O-])c3cccs3)CC2)c1,6.6%[12.5 µM],/,6.8%,0.5,20µM*,?
CN1CCCCCC(O)c2cc(C(=O)NCc3cc(F)cc(F)c3)ccc21 (centres undefined),-18.5%,i,-9.7%,-11.3,?,?
CC1=C[C@@H](CN2CCC(CO)CC2)[C@H](C(C)C)C[C@H]1Cc1nnc(-c2ccc([N+](=O)[O-])cc2)o1,-11.1%,i,14.4%,-7.9,?,?
O=c1[nH]c(C2CCCN(Cc3cccc(-c4cccs4)c3)C2)nc2ccc(F)cc12 (centres undefined),-9.5%,i,13.2%,-6.9,31.6µM*,31.6µM*
COc1ccc2cc(C3CN(C(=O)c4cc(C(C)=O)n[nH]4)CCO3)ccc2c1 (centres undefined),-14.0%,?,73.9%,-7.6,?,?
O=C(NCc1nnc2cc(-c3nc(C4CC4)no3)ccn12)c1c(F)cccc1F,-2.2%,i,-13.8%,13.0,35.5µM*,?
O=C(c1ccc(F)cc1)N1CCCN(c2ccc3nnc(-c4ccccc4)n3n2)CC1,/,/,/,-0.7,-18.8%,?
Cc1ccc(-c2noc([C@@H]3Cc4nc[nH]c4CN3CC3CCCCC3)n2)cc1,-17.8%[87.6 µM],?,-2.8%[87.6 µM],-13.9,63.1µM*,70.8µM*
Cc1cc(C)n(CCC(=O)N2CC(Oc3ccc(-c4nc(-c5ccccc5)no4)cc3)C2)n1,?,?,?,6.5,31.6µM*,?
Cc1ccc(C(=O)N2CCN(c3cc(-c4cccs4)[nH]n3)CC2)cc1,1.2%,i,0.3%,9.1,?,12.6µM*
O=C(NC1CCN(c2cc(-c3ccc(Cl)cc3)[nH]n2)C1)c1ccccc1F (centres undefined),4.1%,i,-21.3%,15.1,?,?
SMILES,SNCA viab count,Luciferase inh,SNCA expr inh,IP6K1 inh,HEK cytotox,NIH3T3 tox
O=C(N[C@H]1CO[C@H]2[C@@H]1OC[C@@H]2n1cc(CC2CCCCC2)nn1)C1CC1,-5.7%[87.6 µM],i,-8.8%[87.6 µM],-9.1,-26.6%[172 µM],31.6µM*
O=C1NC(=NC2CCCC2)C2(CCCN(Cc3ccc(F)cc3)C2)N1c1cccnc1 (centres undefined),-8.2%,/,?,-6.4,-24.0%,15.8µM*
CCOc1ccccc1CN1CCC2(CCN(C(=O)c3ccccc3F)CC2)Oc2ccccc21,-1.0%,i,-6.6%,6.4,?,?
COCCNC(=O)c1nc2sccn2c1-c1cccc(C#N)c1,12.0%[87.6 µM],/,5.0%[87.6 µM],11.0,2.9%[172 µM],-15.9%[138 µM]
COc1cccc(CN2CCc3c(cc(C(=O)Nc4cc(C)ccc4C)n3C)C2)c1,-3.3%,31.6µM*,103.6%,-8.7,?,?
CC(C)c1nc2c(c(-c3ccc(O)cc3)n1)CN(Cc1ccc(F)cc1)CC2,-2.9%,i,-10.9%,-7.3,89.1µM*,?
CCC1Oc2ccc(NC(=O)c3ccc4c(c3)OCO4)cc2CN(Cc2ccc(F)cc2)C1=O (centres undefined),-1.4%,?,-16.2%,-5.6,14.1µM*,?
COc1ccc(-c2cc(N3CCC(NC(=O)c4ccc(N(C)C)cc4)CC3)n[nH]2)cc1,?,i,?,18.8,1.0%,i
CN(Cc1ccc2nonc2c1)C(=O)C1CCN(C(=O)C2CCCC2)CC1,-6.5%,i,-19.5%,2.4,?,39.8µM*
CN(C)c1ccc(CN2CC[C@H](c3nc4ccc(C(F)(F)F)cc4[nH]3)C2)cc1,?,i,?,-1.0,31.6µM*,31.6µM*
CCCN(CC1CC1)C(=O)c1coc(COc2ccc3sc(C)nc3c2)n1,-1.7%,i,7.8%,-4.9,39.8µM*,?
CCN1CCN(CCNC(=O)c2cc(-c3ccc(Cl)cc3)cn2CC)CC1,-7.9%,i,-28.0%,-0.1,28.2µM*,20µM*
Cc1nn(-c2ccccc2)c2c1C(C1CC1)N(C1CN(C(=O)Cc3ccc(F)cc3)C1)C2=O (centres undefined),/,/,/,28.5,?,?
CCOc1ccc(Cl)cc1CN(C)c1cc(C2CC(O)C2)nc(N)n1 (centres undefined),-29.0%,i,-24.5%,-2.1,39.8µM*,31.6µM*
